# Source: article PMC4336329 (PLoS ONE, 2015)
# Hit rate of the full screen: of about 310,000 compounds, about 14,000 (4.5%) showed an effect of 50% or more. The effect is printed as a negative number. The list comes from a sample in which strong results are over-represented; it also holds similar structures and randomly drawn compounds.
# Biological target: human ether-à-go-go-related gene (hERG) potassium channel (human, UniProt Q12809)
# Assay: primary screen, population patch clamp on CHO cells stably expressing hERG; higher = less effect of the substance
# 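Note: peak tail current of the secondary pulse compared with the same well before compound.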
# Sequence of human ether-à-go-go-related gene (hERG) potassium channel (Q12809 whole entry, looked up): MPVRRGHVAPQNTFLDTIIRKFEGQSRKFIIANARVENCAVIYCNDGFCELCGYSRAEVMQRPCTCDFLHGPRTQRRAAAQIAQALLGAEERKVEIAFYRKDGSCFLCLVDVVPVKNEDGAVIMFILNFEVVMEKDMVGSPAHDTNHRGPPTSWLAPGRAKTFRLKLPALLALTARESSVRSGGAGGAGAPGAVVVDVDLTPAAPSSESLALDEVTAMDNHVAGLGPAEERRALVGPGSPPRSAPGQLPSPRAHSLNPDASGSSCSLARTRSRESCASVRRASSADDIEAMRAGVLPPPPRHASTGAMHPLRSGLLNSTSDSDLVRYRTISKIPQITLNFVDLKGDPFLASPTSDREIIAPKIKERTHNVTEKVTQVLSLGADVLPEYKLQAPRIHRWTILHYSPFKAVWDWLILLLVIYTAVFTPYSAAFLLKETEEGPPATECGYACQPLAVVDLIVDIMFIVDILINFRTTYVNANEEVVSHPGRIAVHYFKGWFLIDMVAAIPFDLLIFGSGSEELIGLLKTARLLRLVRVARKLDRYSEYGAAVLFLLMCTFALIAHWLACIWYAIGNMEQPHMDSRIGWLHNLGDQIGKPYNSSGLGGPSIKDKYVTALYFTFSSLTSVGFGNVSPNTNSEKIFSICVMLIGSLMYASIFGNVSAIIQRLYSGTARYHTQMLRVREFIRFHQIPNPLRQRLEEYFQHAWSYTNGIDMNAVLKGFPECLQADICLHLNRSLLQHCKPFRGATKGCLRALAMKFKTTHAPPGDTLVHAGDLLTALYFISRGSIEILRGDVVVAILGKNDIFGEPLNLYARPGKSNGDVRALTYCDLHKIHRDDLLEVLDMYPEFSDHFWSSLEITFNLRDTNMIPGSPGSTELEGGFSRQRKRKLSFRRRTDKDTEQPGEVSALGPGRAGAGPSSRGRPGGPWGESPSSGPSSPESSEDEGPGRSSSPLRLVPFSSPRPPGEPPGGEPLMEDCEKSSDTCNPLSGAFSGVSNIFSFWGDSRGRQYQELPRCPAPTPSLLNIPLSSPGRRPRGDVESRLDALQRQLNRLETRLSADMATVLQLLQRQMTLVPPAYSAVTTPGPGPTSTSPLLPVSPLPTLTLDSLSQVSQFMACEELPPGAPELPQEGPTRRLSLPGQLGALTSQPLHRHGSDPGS
row,SMILES,"hERG current change (%, negative = inhibition) at 10uM [%]"
1,CCc1ccc(S(=O)(=O)NCCc2cn3cccc(C)c3n2)s1,-16.2
2,NS(=O)(=O)c1cccc(NC(=O)COC(=O)CCc2ccccc2)c1,17
3,O=C(NCCc1ccccc1)c1ccc2nc(N3CCOCC3)sc2c1,3.75
4,COc1cc(-c2nc3ccccn3c2NCC2CCCO2)ccc1O (stereo not shown),-17.9
5,Cc1csc2nc(CSc3nc4ccccc4o3)c(Br)n12,7.03
6,COc1ccccc1-c1coc2c(CN3CCCC(C)C3)c(O)ccc2c1=O (stereo not shown),-2.44
7,Cc1ccc(S(=O)(=O)NCC(c2ccc3c(c2)OCO3)N2CCOCC2)cc1 (stereo not shown),-8.63
8,CCc1ccccc1NC(=O)C1CCN(C(=O)N2CCOc3ccccc32)CC1,1.77
9,Cc1cc(C)n2nc(SCC(=O)Nc3ccccc3C)nc2n1,1.88
10,O=C(c1cccn2c(=O)c3cc(Cl)ccc3nc12)N1CCOCC1,-52.9
11,CCn1c(CNC(=O)c2ccccc2F)nnc1SCC(=O)NC1CCCCC1C (stereo not shown),31.8
12,CC(=O)N1CCN(C(=O)c2ccc3c(c2)OCCO3)CC1,10.9
13,C=CCn1c2ccccc2c(=O)c2cc(C#Cc3ccccn3)ccc21,-0.113
14,Cc1cccc(Oc2cnn(C(C)(C)C)c(=O)c2Cl)c1,-10
15,Oc1ccccc1-[n+]1c(-c2ccccc2)cc(-c2ccccc2)cc1-c1ccccc1.[O-][Cl+3]([O-])([O-])[O-],-71.2
16,COc1ccc(CCN(C)Cc2cccc3ccccc23)cc1OC,-73.8
17,CCOc1ccc(NC(=O)CN(C)S(=O)(=O)c2ccc(-c3ccc(=O)[nH]n3)s2)cc1,2.54
18,Cc1c(-c2ccccc2)[n+](=O)c(-c2ccco2)c(C)n1[O-],7.02
19,CN(C)c1cccc(C(=O)NCc2ccc(Cl)cc2)c1,-8.25
20,CCn1ccnc1CN(C)C(=O)C1CCC(=O)N(Cc2cccc(F)c2)C1 (stereo not shown),-11.9

row,SMILES,"hERG current change (%, negative = inhibition) at 10uM [%]"
1,Nc1c(C(=O)NCC2CCCO2)c2nc3ccccc3nc2n1-c1ccccc1 (stereo not shown),2.35
2,c1ccc(Sc2ncccn2)nc1,12.2
3,COCCNC(=O)c1cc2c(s1)-c1ccc(Cl)cc1SC2,-5
4,O=C(O)CCSc1nnc(-c2ccccc2)n1-c1ccccc1,-3.32
5,CCCCn1nc(NC(=O)COC)c2cc3cc(OC)ccc3nc21,-53.2
6,COc1ccc(S(N)(=O)=O)cc1C(=O)NCC(C)(C)N1CCCCC1,-15.2
7,O=[N+]([O-])c1cccc(-c2nnn(C34CC5CC(CC(C5)C3)C4)n2)c1,5.85
8,CCC(C)(C)NC(=O)C(c1ccncc1)N(Cc1ccc(C)cc1)C(=O)c1csnn1 (stereo not shown),-14.1
9,Cl.OC(COc1ccc(Br)cc1)CN1CCOCC1 (stereo not shown),-0.178
10,CCc1c(C)nc(SCC(=O)N2CCCCC2)[nH]c1=O,3.18
11,CCOc1ccc(C(=S)N2CCOCC2)cc1,-13.2
12,Nc1c(-c2cccc(Cl)c2)cnc2c(-c3ccccc3)cnn12,13.9
13,O=C(Nc1ccc(N2CCN(C(=O)c3cccs3)CC2)cc1)c1cccc(F)c1,-62.6
14,Cc1ccc(Cl)cc1NC(=O)c1ccccc1OCC(=O)N1CCOCC1,-63.6
15,O=C(CN1CCCC1)NN=C(c1ccccc1)c1ccccc1,-68.3
16,COCCCn1c(SCC(=O)NNC(=O)c2cccc(O)c2)nnc1-c1ccncc1,5.74
17,Cc1cc2nc(-c3ccc(SCC(=O)Nc4ccc5c(c4)OCCO5)nc3)[nH]c2cc1C,2.26
18,CCOC(=O)N[C@H](Cc1c[nH]c2ccccc12)C(=O)NC1CC1,3.42
19,Cc1ccc(C(=O)NNC(=O)c2ccncc2)cc1S(=O)(=O)N1CCOCC1,0.578
20,O=C(O)c1nn(CC(=O)N2CCN(c3ccccc3)CC2)c(=O)c2ccccc12,8.36

row,SMILES,"hERG current change (%, negative = inhibition) at 10uM [%]"
1,N#CC1(NC(=O)CN2C(=O)NC(c3ccccc3)(c3ccccc3)C2=O)CCCC1,-55
2,COc1ccc(-c2noc(CCC(=O)NC3CCN(Cc4ccccc4)CC3)n2)cc1,-45.7
3,COc1cc(/C=N/NC(=O)c2ccccn2)ccc1OC(=O)c1ccc(Br)cc1,1.06
4,CCCC[C@@H](CNC)NC[C@H](Cc1ccc(O)cc1)NCCc1ccc(OCC)cc1,-53.7
5,Cc1ccc2cc3cc(C(=O)NCc4ccco4)oc3nc2c1,-1.21
6,CC(C)(C)C1CCc2c(sc(NC(=O)c3ccco3)c2C(N)=O)C1 (stereo not shown),19.8
7,CC(C)(C)OC(=O)N[C@@H](CC(=O)OCc1ccccc1)C(=O)O,10.9
8,CCOc1cccc2sc(N(CCCN(C)C)C(=O)Cc3ccccc3)nc12.Cl,-80.2
9,O=C(NCCc1cccnc1)C1CCC(=O)N(CCc2cccc(F)c2)C1 (stereo not shown),7.99
10,COc1ccc(C(=O)NC(C)c2ccc(-n3ccnc3)cc2)cc1[N+](=O)[O-] (stereo not shown),-77.9
11,O=C(CCC(=O)N1CCN(c2ccc(F)cc2)CC1)N1CCN(c2ccc(F)cc2)CC1,-43.9
12,O=[N+]([O-])c1ccc(CN2CCN(Cc3c[nH]c4ccccc34)CC2)cc1,-77.8
13,CC(/C=C1\SC(=Nc2cccnc2)NC1=O)=C\c1ccccc1,8.95
14,COc1ccc(-c2nn(-c3ccccc3)cc2CNCCN2CCOC2=O)c(F)c1,-11.9
15,O=C(COc1ccccc1Cl)Nc1ccc(S(=O)(=O)N2CCOCC2)cc1,15.4
16,CC1(C)C(=O)OC(c2ccc([N+](=O)[O-])cc2)C(C)(C)C1=O (stereo not shown),18.4
17,O=C(c1cccc(C(=O)N2CCN(Cc3ccccc3)CC2)c1)N1CCN(Cc2ccccc2)CC1,-17.2
18,CCc1ccc(NS(=O)(=O)c2c(C)noc2C)cc1,-10.3
